Test results: PubChem BioAssay
Unmarked numbers belong to inactive results. For some of these results: Measured potencies and affinities stand elsewhere. Active and inactive are the calls of the source. Unless noted, the rule behind the calls is not given here.

Legend:
[1] = antimalarial activity against Dd2 strain (AID 2302;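 active = growth inhibition above 50% at the single 2 µM test dose, taken to imply half-maximal potency below 2 µM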;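 note: 0% = DMSO untreated growth and 100% = chloroquine plus artemisinin killed control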); conditions: P. falciparum Dd2 in RBCs, LDH growth readout, 72 h; at 2 µM; stronger effect = higher value
[2] = human hepatoma cell viability loss – ATP luminescence, cytotoxicity control for P. falciparum antimalarial project, primary screen (AID 2303;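 active = inhibition above 50%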;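 note: 0% = DMSO wells and 100% = digitonin-killed cells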); conditions: HepG2 viability, 24-48 h, at 10 µM, stronger effect = higher value
[3] = molecular target: L-lactate dehydrogenase (Plasmodium falciparum (isolate CDC / Honduras)) (UniProt Q27743); assay: PfLDH activity inhibition – cell lysate, 3D7 strain, counter-screen for P. falciparum growth inhibition project (AID 2304);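 note: 0% = vehicle and 100% = reference inhibitor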; conditions: P. falciparum 3D7 crude extract, LDH APAD/NBT absorbance; at 2 µM; stronger effect = higher value
[4] = inhibition of 3D7 malaria parasite growth – strain 3D7 (AID 2306);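 note: 0% = DMSO wells and 100% = chloroquine plus artemisinin control wells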; conditions: P. falciparum 3D7 erythrocytic growth, LDH absorbance, 72 h; at 2 µM; stronger effect = higher value
[5] = molecular target: Calcium-dependent protein kinase 1 (Plasmodium falciparum (isolate 3D7)) (UniProt P62344); assay: PfCDPK1 kinase inhibitors, biochemical, TCAMS library (AID 1159585; cut-off not given, nearly all actives have IC50 up to about 0.98 µM;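 note: inhibitors leave more ATP so luminescence rises with inhibition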); conditions: recombinant PfCDPK1, Kinase-Glo ATP depletion luminescence
[6] = molecular target: Plasmodium falciparum protein kinase 6 (PK6, PF3D7_1337100) (UniProt Q8IDW1); assay: PfPK6 kinase inhibitors, biochemical, TCAMS library (AID 1159586); conditions: recombinant PfPK6, Kinase-Glo ATP depletion luminescence
[7] = molecular target: Protein kinase 7 (PK7), Plasmodium falciparum 3D7 (PF3D7_0213400) (UniProt Q7YTF7); assay: inhibition of Plasmodium PK7 catalytic activity – biochemical, TCAMS antimalarial set, Kinase-Glo luminescence (AID 1159587); conditions: recombinant PfPK7, Kinase-Glo ATP depletion luminescence
[8] = molecular target: Calcium-dependent protein kinase 4 (Plasmodium falciparum (isolate 3D7)) (UniProt Q8IBS5); assay: PfCDPK4 kinase inhibitors, biochemical, TCAMS library (AID 1159588; cut-off not given, nearly all actives have IC50 up to about 0.91 µM); conditions: recombinant PfCDPK4, Kinase-Glo ATP depletion luminescence
Calcium-dependent protein kinase 4 (Plasmodium falciparum (isolate 3D7)), sequence (Q8IBS5 whole entry, looked up): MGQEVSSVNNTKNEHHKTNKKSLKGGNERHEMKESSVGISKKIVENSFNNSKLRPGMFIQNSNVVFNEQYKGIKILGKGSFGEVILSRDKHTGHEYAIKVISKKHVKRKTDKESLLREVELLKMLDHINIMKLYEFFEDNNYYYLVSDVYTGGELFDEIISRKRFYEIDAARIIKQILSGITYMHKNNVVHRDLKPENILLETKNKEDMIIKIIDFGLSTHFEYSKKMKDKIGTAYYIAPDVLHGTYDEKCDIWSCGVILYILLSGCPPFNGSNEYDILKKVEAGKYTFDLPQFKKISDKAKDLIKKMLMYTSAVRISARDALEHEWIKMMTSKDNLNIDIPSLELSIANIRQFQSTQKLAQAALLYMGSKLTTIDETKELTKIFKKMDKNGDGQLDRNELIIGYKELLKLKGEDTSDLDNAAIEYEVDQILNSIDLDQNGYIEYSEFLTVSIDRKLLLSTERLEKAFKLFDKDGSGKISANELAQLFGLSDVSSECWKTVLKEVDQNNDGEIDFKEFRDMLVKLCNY

L-lactate dehydrogenase (Plasmodium falciparum (isolate CDC / Honduras)), sequence (Q27743 whole entry, looked up): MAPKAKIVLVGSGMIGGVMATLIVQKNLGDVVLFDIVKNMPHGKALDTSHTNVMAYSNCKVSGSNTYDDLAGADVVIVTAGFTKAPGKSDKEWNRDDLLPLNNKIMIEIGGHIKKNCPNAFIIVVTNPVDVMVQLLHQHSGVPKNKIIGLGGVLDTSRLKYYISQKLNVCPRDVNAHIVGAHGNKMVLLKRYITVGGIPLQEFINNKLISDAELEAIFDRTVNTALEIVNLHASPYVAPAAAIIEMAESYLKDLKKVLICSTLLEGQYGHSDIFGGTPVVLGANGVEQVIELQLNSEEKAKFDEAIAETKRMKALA
Calcium-dependent protein kinase 1 (Plasmodium falciparum (isolate 3D7)), sequence (P62344 whole entry, looked up): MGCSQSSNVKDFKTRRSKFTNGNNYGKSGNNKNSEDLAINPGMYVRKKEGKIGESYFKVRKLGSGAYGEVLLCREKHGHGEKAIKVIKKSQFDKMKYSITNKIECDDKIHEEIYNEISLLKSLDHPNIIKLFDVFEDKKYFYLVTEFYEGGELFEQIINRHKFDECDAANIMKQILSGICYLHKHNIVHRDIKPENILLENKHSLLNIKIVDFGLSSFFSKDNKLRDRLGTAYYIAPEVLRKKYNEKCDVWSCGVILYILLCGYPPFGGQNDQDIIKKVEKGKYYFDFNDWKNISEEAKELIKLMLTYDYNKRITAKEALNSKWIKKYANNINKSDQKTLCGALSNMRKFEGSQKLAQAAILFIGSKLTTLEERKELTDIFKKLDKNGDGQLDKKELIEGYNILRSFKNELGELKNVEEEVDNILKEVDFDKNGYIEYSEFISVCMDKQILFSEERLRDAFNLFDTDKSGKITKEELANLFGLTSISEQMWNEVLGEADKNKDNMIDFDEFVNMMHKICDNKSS
Plasmodium falciparum protein kinase 6 (PK6, PF3D7_1337100), sequence (Q8IDW1 1-305): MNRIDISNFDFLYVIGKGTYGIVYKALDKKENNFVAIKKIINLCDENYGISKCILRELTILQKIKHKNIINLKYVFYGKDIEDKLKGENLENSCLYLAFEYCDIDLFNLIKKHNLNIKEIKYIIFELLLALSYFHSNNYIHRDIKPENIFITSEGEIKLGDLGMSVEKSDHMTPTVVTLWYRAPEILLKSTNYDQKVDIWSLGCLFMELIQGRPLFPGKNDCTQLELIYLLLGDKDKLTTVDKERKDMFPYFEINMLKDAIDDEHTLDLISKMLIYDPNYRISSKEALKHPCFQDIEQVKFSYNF
Protein kinase 7 (PK7), Plasmodium falciparum 3D7 (PF3D7_0213400), sequence (Q7YTF7 1-343): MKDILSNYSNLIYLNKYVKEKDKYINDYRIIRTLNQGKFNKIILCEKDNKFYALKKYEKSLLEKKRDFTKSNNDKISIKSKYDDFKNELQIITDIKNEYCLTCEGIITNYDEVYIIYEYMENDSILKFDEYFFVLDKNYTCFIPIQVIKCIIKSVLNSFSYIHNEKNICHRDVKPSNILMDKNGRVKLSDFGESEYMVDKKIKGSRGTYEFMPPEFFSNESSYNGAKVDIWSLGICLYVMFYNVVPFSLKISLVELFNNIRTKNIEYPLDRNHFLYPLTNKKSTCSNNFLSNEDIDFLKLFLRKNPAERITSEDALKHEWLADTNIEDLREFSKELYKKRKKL

SMILES	growth inhibition [1]	inhibition [2]	inhibition [3] [%]	growth inhibition [4]	outcome [5]	outcome [6]	outcome [7]	outcome [8]
NC(N)=Nc1nccc(NCc2ccccc2)n1	48%	95% (active)	-1	88% (active)	inactive	inactive	inactive	inactive
CCCN1CCN(Cc2ccc(C(=O)Nc3ccc(Cl)cc3)cc2)CC1	14%	48%	-2	94% (active)	inactive	inactive	inactive	inactive
CN(C)C(=O)c1ccc(CN(Cc2ccc3c(c2)OCCO3)Cc2ccc3c(c2)OCO3)cc1	95% (active)	-10%	3	89% (active)	inactive	inactive	inactive	inactive
COc1ccccc1C1CN(CCNC(=O)c2ncc(C)[nH]2)Cc2ccccc2O1 (stereo not drawn)	86% (active)	4%	0	90% (active)	inactive	inactive	inactive	inactive
Brc1ccc(Nc2nc(NCC3CCCO3)c3ccccc3n2)cc1 (stereo not drawn)	99% (active)	13%	-3	100% (active)	inactive	inactive	inactive	inactive
Cc1ccccc1Nc1nc(Nc2ccccc2)c2ccccc2n1	21%	19%	-8	103% (active)	inactive	inactive	inactive	inactive
CCOc1ccc2c(NN=Cc3cc(OC)c(OC)c(OC)c3)cc(C)nc2c1	99% (active)	18%	-4	101% (active)	inactive	inactive	inactive	inactive
O=C(Cn1c(CCc2cccc(F)c2F)cc(=O)c2ccccc21)N(CCN1CCCCC1)Cc1ccc(-c2ccc(C(F)(F)F)cc2)cc1	59% (active)	9%	-6	101% (active)	inactive	inactive	inactive	inactive
Cc1ccc(NC(=O)Nc2ccc(Cn3ncc(N4CCCNCC4)c(Cl)c3=O)cc2)cc1	13%	35%	-1	84% (active)	inactive	inactive	inactive	inactive
Cc1cc(NC(c2ccc(Cl)cc2)c2ccc3cccnc3c2O)no1 (stereo not drawn)	26%	50% (active)	5	88% (active)	inactive	inactive	inactive	inactive
CC1(C)N=C(N)N=C(N)N1c1ccc(Cl)c(Cl)c1	56% (active)	67% (active)	0	95% (active)	inactive	inactive	inactive	inactive
O=C(C1CCCC1)N1CCOC(CCN2CCC(c3ccccc3)CC2)(c2ccc(Cl)c(Cl)c2)C1 (stereo not drawn)	77% (active)	16%	0	88% (active)	inactive	inactive	inactive	inactive
CC(CN(C)C)C(=O)Nc1ccc(-c2csc(-c3nc4ccccc4[nH]3)c2)cc1 (stereo not drawn)	19%	28%	-4	84% (active)	inactive	inactive	inactive	inactive
CCCN1CCN(c2ccccc2NS(=O)(=O)c2ccc(C(=O)Nc3ccc(Cl)cc3)cc2)CC1	9%	17%	-2	84% (active)	inactive	inactive	inactive	inactive
FC(F)(F)c1ccc(CNC2CCN(CC3CCCCC3)CC2)cc1	5%	4%	-4	87% (active)	inactive	inactive	inactive	inactive
CC(=O)Oc1c(C2CCN(CCCCNC(=O)c3ccc(-c4ccc(C#N)cc4)cc3)CC2)ccc2c1CCCC2	52% (active)	21%	3	88% (active)	inactive	inactive	inactive	inactive
Cc1ccccc1C1CCN(C2CCC(NC(=O)/C=C/c3ccccc3C(F)(F)F)CC2)CC1 (stereo not drawn)	6%	63% (active)	-1	83% (active)	inactive	inactive	inactive	inactive
CCc1cccc(OCCCON2C(N)=NC(N)=NC2(C)C)c1	94% (active)	63% (active)	5	95% (active)	inactive	inactive	inactive	inactive
CC(C)Oc1cc2c(cc1NS(=O)(=O)c1ccc(-c3ccc(Cl)s3)cc1F)CCN(C)CC2	1%	23%	-5	99% (active)	inactive	inactive	inactive	inactive
CC(=O)c1ccc2cc(C(=O)NC3CCC(CCN4CCc5ccc(-c6noc(C)n6)cc5CC4)CC3)[nH]c2c1 (stereo not drawn)	45%	28%	0	81% (active)	inactive	inactive	inactive	inactive
CC(C)C[C@@H](NC(=O)NC1CCC(CCN2[C@@H]3CC[C@H]2CC(OC(=O)C(CO)c2ccccc2)C3)CC1)C(O)(c1ccccc1)c1ccccc1 (stereo partly drawn)	71% (active)	21%	-6	95% (active)	inactive	inactive	inactive	inactive

SMILES	growth inhibition [1]	inhibition [2]	inhibition [3] [%]	growth inhibition [4]	outcome [5]	outcome [6]	outcome [7]	outcome [8]
CN1CCN(c2cccc(Nc3nccc(NCC(O)c4ccccc4)n3)c2)CC1 (stereo not drawn)	4%	30%	-2	101% (active)	inactive	inactive	inactive	inactive
CCN(CC)CCN(Cc1ccc(-c2ccc(C(F)(F)F)cc2)cc1)C(=O)Cn1c(CCc2c(F)cc(F)cc2F)nc(=O)c2ccccc21	26%	39%	3	89% (active)	inactive	inactive	inactive	inactive
COc1ccc2nccc([C@@H](O)CN3CCC(NCc4nc5ccccc5s4)CC3)c2c1	5%	8%	-3	93% (active)	inactive	inactive	inactive	inactive
CCOc1ccc(-c2nonc2NC(=O)CC(C)C)cc1OCC	37%	-1%	6	92% (active)	inactive	inactive	inactive	inactive
CN1CCC(C(=O)Nc2ccc(-c3cccc(-c4nc5ccc(F)cc5[nH]4)c3)cc2)CC1	5%	19%	5	101% (active)	inactive	inactive	inactive	inactive
O=C(NC(Cc1ccccc1)C(=O)O)c1cc(=O)c2ccccc2o1 (stereo not drawn)	10%	53% (active)	-6	99% (active)	inactive	inactive	inactive	inactive
CN1C(C)(C)CC(NC(=O)c2ccc(-c3nc4cc(Cl)c(Cl)cc4[nH]3)cc2)CC1(C)C	97% (active)	8%	4	98% (active)	inactive	inactive	inactive	inactive
FC(F)(F)COc1ccc2ccccc2c1CNCCCCCCNCc1c(OCC(F)(F)F)ccc2ccccc12	95% (active)	99% (active)	2	101% (active)	inactive	inactive	inactive	inactive
O=C(N[C@@H](Cc1ccccc1)[C@H](O)CNC1CCc2ccccc2C1)c1cc(C2CCCC2)cc(N2CCCC2=O)c1 (stereo partly drawn)	76% (active)	23%	-4	99% (active)	inactive	inactive	inactive	inactive
COc1ccc2nccc(N3CCC(CCNCc4cc5c(cn4)OCCO5)CC3)c2c1	99% (active)	26%	6	100% (active)	inactive	inactive	inactive	inactive
COc1ccccc1C1CCN(C2CCC(NC(=O)c3ccc4nc(-c5ccc(C)cc5)[nH]c4c3)CC2)CC1 (stereo not drawn)	100% (active)	100% (active)	4	101% (active)	inactive	inactive	inactive	inactive
COc1cccc2c(NN=Cc3cccc([N+](=O)[O-])c3)ccnc12	47%	12%	-7	100% (active)	inactive	inactive	inactive	inactive
CN1CCC(C(=O)N(Cc2ccc(-c3ccc(CNCCc4ccccc4)cn3)cc2)Cc2cccc(F)c2)CC1	80% (active)	30%	-4	90% (active)	inactive	inactive	inactive	inactive
COc1ccc(-c2ccc(NC(=O)c3ccc(C#N)cc3)cc2)cc1CN(C)CCN(C)C	58% (active)	28%	2	96% (active)	inactive	inactive	inactive	inactive
CC(C)N1CCN(C(=O)c2ccc(CNCCCN3CCN(c4cccc(Cl)c4Cl)CC3)s2)CC1	44%	51% (active)	-3	102% (active)	inactive	inactive	inactive	inactive
O=C(Nc1ccccc1)N(Cc1cccc(-c2cccc(CNCc3ccc4c(c3)OCO4)c2)c1)C1CCN(Cc2ccccc2)CC1	84% (active)	96% (active)	0	101% (active)	inactive	inactive	inactive	inactive
OCC1CCN(Cc2ccc(-c3ccc(-c4nc5ccc(C(F)(F)F)cc5[nH]4)s3)cc2)CC1	90% (active)	35%	-2	102% (active)	inactive	inactive	inactive	inactive
Cc1cccc2[nH]c(-c3ccc(-c4cccc(NC(=O)C(C)CN5CCN(C)CC5)c4)cc3)nc12 (stereo not drawn)	51% (active)	5%	3	98% (active)	inactive	inactive	inactive	inactive
Cc1cnn(-c2cccc(C(=O)NC3CCC(CCN4CCc5ccc(C#N)cc5CC4)CC3)c2)c1 (stereo not drawn)	48%	24%	-9	94% (active)	inactive	inactive	inactive	inactive
Fc1ccc2nc(-c3ccc(-c4ccc(CN5CCCCC5)cc4)cc3)[nH]c2c1	100% (active)	31%	-3	98% (active)	inactive	inactive	inactive	inactive
